Shiga toxin inh = inhibitors of Shiga toxin in Vero cells. AID 2315. 290,000 compounds, 9.2% hits. inhibition, % at 38.7 µM. Vero cells, Shiga toxin protein synthesis inhibition reporter; in the data active = inhibition mostly above about 28%, no sharp cut-off; inactive = mostly below about 43%
AmpC inh detg = inhibitors of E. coli AmpC beta-lactamase with detergent. 370,000 compounds, 0.041% hits. Potency, µM (highest dose often 114 µM), actives largely listed as inhibitors. P00811. AmpC hydrolysis of nitrocefin, absorbance 480 nm, 0.01% Triton; also: nearly all actives have a fitted effect of over 25% in size
Target sequence (P00811 whole entry, looked up): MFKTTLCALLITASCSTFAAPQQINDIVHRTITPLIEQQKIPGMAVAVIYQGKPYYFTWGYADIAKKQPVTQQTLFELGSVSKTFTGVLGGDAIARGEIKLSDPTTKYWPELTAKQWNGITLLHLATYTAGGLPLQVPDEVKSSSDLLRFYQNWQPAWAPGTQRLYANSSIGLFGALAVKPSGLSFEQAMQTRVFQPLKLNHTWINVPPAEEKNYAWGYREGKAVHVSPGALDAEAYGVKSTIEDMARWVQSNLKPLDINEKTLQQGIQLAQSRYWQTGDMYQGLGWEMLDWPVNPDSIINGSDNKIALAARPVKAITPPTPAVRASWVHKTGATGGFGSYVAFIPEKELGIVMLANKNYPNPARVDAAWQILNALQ
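20 mM phosphate pH 7.0 + 0.01% (detergent screen) or 0.0001% Triton X-100; 5.3 nM AmpC reagent; cpd preinc 15 min RT; nitrocefin (800 uM stock) to start; A480 q20 s × 4 min; Activity was normalised to no-enzyme and no-compound control wells.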
AmpC no deterg = inhibitors of E. coli AmpC beta-lactamase without detergent; AmpC nitrocefin hydrolysis, absorbance 480 nm, 0.0001% Triton; Potency, µM (series often up to 57.1 µM), usual class: inhibitors; 330,000 compounds, 0.52% hits; AID 485341; also: nearly all actives have a fitted effect of over 20% in size
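20 mM phosphate pH 7.0 + 0.01% (detergent screen) or 0.0001% Triton X-100; 5.3 nM AmpC reagent; cpd preinc 15 min RT; nitrocefin (800 uM stock) to start; A480 q20 s × 4 min; Activity was normalised to no-enzyme and no-compound control wells.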
NS1 inh = inhibitors of influenza NS1 protein function; Potency, µM (series often up to 46.1 µM); 270,000 compounds, 0.4% hits; calls by dose curve; also: actives are rising curves; nearly all actives have a fitted effect of over 50% in size
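S. cerevisiae expressing influenza A NS1, grown in glucose, washed, then diluted 1:100 into pH 6.0 -URA galactose medium with 23 nl compound. Growth recovery read as OD600; NS1-free strain serves as control.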
CHX counter = affects cycloheximide protein synthesis inhibition readout, counter-screen. 300,000 compounds, 12% hits. max response, %. cell reporter, cycloheximide protein synthesis inhibition counterscreen. AID 2314; in the data active = max response mostly above about 13%, no sharp cut-off; inactive = mostly below about 14%; also: read at 38.3 µM for the half of the compounds with a filed dose
Hits are given with their value; – = inactive; ? = inconclusive; · = no result given; [ ] = dose if it differs, or a comment. This is one part of a sample in which hits are shown more often than they occur. Unless noted, calls follow the shape of the dose curve; as a rule, active = well fitted curve in the direction sought with a large enough effect; inconclusive = small, poorly fitted or top-dose-only effect, or another doubt; inactive = no such curve, though single readings can be large; an effect the other way counts as inactive or inconclusive.

SMILES	Shiga toxin inh	AmpC inh detg	AmpC no deterg	NS1 inh	CHX counter
CCCC[C@]12Cc3ccccc3C(O1)c1c(c3ccccc3oc1=O)O2	–	?	–[11.4 µM]	–	–
COc1ccc(-c2cn3cccc(C)c3n2)cc1F	112.8	–	–	–	57.4
Cc1c(CC(=O)NCCC(C)C)c(=O)oc2cc3c(cc12)CCC(C)(C)O3	–	–	–	–	–
Cc1ccc(Cc2nc(-c3ccncc3)no2)cc1	54.2	–	–	·	–
Cc1cccc(-c2noc(-c3ccno3)n2)c1	91	–	–	–	40
COc1cccc(C(=O)Nc2nc3nc(C)c(C)c(=O)n3[nH]2)c1	·	–	·	·	·
O=C(CN1CCN(S(=O)(=O)c2ccc(Cl)cc2)CC1)Nc1ccc(F)cc1F	–	–	–	–	17
CN(C)S(=O)(=O)c1cccc(NC(=O)Cn2cc(C(F)(F)F)cc(Cl)c2=O)c1	71	–	–	·	–
CCCC[C@H](NC(=O)[C@H](CO)NC(=O)[C@H](Cc1ccc(O)cc1)NC(=O)[C@H](CO)NC(C)=O)C(=O)N[C@@H](CCC(=O)O)C(=O)N[C@@H](Cc1cnc[nH]1)C(=O)N[C@H](Cc1ccccc1)C(=O)N[C@@H](CCCNC(=N)N)C(=O)N[C@@H](Cc1c[nH]c2ccccc12)C(=O)NCC(=O)N[C@@H](CCCCN)C(=O)N1CCC[C@H]1C(=O)N[C@H](C(N)=O)C(C)C	–	·	·	·	–
Cc1c(/C=N\NC(=O)c2csc3ccccc23)cnn1C	27.4	?	–	–	–
NC(=O)c1cccc(-c2cc(Nc3ccc(OC(F)(F)F)cc3)ncn2)c1	–	–	–	–	13.3
CC(=O)c1ccc(S(=O)(=O)Nc2ccc(-c3cn4c(C)csc4n3)cc2)cc1	·	–	·	·	·
Nc1nc2c(nc(Br)n2C2O[C@H]3COP(=O)(O)O[C@@H]3C2O)c(=O)[nH]1 (some centres not stated)	·	·	·	–	·
COc1ccc(OCc2cc(C(=O)O)c(C)o2)cc1	–	–	–	–	33
O=C(CCCOc1ccccc1)N1CCN(S(=O)(=O)c2ccccc2)CC1	·	–	–	·	·
Cc1ccc2nc(/C(C#N)=C/c3cn[nH]c3-c3ccc(F)cc3)[nH]c2c1	–	–	–	–	–
Cc1nnc(NC(=O)Nc2cccc(Cl)c2)s1	80	–	–	–	51
Cc1c(CC(=O)N[C@H](C(=O)O)C(C)C)c(=O)oc2cc3c(cc12)CCC(C)(C)O3	98	–	–	–	67
O=C(c1ccc(Cl)c([N+](=O)[O-])c1)N1CCN(C(=O)c2ccco2)CC1	–	–	–	·	–
Cc1cc(C)n2nc(SCc3ccccc3F)nc2n1	–	–	–	–	–
CCc1ccc(Nc2ncccc2C#N)cc1	–	–	–	–	28
Cc1ccc(CNC(=O)c2cc3cc(Br)ccc3oc2=N)cc1	–	–	–	–	–
COc1ccc2cc3cc(C(=O)NCCN4CCN(Cc5ccccc5)CC4)oc3nc2c1	–	–	–	–	–
COc1ccc(C(=O)COc2ccccc2C#N)cc1	60	–	–	–	28
CC(C)CC1C(C#N)=C(N)OC2=C1C(=O)CC(c1ccccc1)C2 (configuration not stated)	–	?	28µM	·	–
SMILES	Shiga toxin inh	AmpC inh detg	AmpC no deterg	NS1 inh	CHX counter
O=C(O)CSC(=S)N1CCCC1	–	–	–	–	–
NC(=O)c1ccc(C[C@H](C(=O)O)N2C(=O)c3ccc(C(=O)O)cc3C2=O)cc1	–	?	–	·	–
COc1cccc(NC(=O)c2cccc(Cl)c2)c1	·	–	–	·	·
CN(N=O)c1ccc(/C=C\c2ccnc3ccccc23)cc1	·	·	·	–	·
CCC(C)NC(=O)CSc1nnc(-c2ccc(C)cc2)c(-c2ccc(C)cc2)n1 (configuration not stated)	·	–	·	·	·
Cc1cccc(NC(=O)CNC(=O)c2sc3ccccc3c2Cl)n1	·	–	–	·	·
Cc1c(C(=O)N/N=C/c2ccccc2)[nH]c2ccc(Cl)cc12	40.5	?	–	–	27.2
CCOC(=O)c1ccc(NS(=O)(=O)c2ccc(Br)s2)cc1	·	–	·	·	·
CCS(=O)(=O)Nc1cccc(-c2nc3cccnc3s2)c1	130.9	–	–	–	33.4
